Data: the supplement of paper PMC10849652
Of roughly 8,800 targets only a part is listed; those with a hit were picked by preference. About 0.5% of all pairs of compound and target were hits. Unmarked numbers belong to inactive results.

Assays:
Test in all cases: log2 fold change, soluble protein after heating vs DMSO (PISA); higher = thermal stabilisation; K562 lysate, 10 uM; active = over 0.2 and 3.5 SD of the protein, either way, in both replicates (recomputed)
[1] = compound: NCC(=O)Nc1ccc(-n2nc(C(F)(F)F)cc2-c2ccc3c(ccc4ccccc43)c2)cc1
Outline: (§1)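 The values are log-two fold changes in thermal stability compared with solvent controls and come from duplicates. They were obtained by TMTpro 16plex LC-MS/MS, with channel sums equalised, on the supernatant after 21,000xg for 90 min. That supernatant came from crude K562 extract at 1 mg/mL protein treated with 10 μM compound for 30 min, heated for 3 min across 48°C-58°C, pooled and brought to 0.5% NP-40 at 4°C.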

[2] = compound: O=C(CCCCCCC(=O)Nc1ccccc1)NO [vorinostat]
Outline: as §1

[3] = compound: O=C(O)c1ccc2c(c1)nc(Nc1cccc(Cl)c1)c1ccncc12 [silmitasertib]
Outline: as §1

[4] = compound: O=C1NC(=O)C(c2cnc3ccccn23)=C1c1cn2c3c(cc(F)cc13)CN(C(=O)N1CCCCC1)CC2
Outline: as §1

[5] = compound: c1cn2cc(-c3ccc4cn[nH]c4c3)nc(Nc3ccc(N4CCOCC4)cc3)c2n1 [entospletinib]
Outline: as §1

Chain of UniProt Q9Y6H1 (Q9Y6H1 whole entry, looked up): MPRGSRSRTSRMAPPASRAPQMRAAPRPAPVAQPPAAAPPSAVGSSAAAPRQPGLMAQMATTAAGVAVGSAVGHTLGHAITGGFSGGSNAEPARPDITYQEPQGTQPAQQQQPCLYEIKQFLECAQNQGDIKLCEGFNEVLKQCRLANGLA
Chain of UniProt Q96NL8 (Q96NL8 whole entry, looked up): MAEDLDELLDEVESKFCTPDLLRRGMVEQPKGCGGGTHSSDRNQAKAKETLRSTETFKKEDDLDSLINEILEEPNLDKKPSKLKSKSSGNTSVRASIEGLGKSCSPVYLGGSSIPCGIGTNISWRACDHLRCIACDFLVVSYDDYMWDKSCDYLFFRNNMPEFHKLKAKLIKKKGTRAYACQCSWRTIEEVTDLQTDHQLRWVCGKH
Chain of UniProt P42574 (P42574 whole entry, looked up): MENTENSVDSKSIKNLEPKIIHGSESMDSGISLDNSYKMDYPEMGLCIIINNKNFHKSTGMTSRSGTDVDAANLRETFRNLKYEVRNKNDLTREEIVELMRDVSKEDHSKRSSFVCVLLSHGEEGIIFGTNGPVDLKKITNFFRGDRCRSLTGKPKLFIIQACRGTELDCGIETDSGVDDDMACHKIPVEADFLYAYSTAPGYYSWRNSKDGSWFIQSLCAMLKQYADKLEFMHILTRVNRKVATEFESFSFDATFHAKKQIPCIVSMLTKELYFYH
Chain of UniProt Q9HD20 (Q9HD20 whole entry, looked up): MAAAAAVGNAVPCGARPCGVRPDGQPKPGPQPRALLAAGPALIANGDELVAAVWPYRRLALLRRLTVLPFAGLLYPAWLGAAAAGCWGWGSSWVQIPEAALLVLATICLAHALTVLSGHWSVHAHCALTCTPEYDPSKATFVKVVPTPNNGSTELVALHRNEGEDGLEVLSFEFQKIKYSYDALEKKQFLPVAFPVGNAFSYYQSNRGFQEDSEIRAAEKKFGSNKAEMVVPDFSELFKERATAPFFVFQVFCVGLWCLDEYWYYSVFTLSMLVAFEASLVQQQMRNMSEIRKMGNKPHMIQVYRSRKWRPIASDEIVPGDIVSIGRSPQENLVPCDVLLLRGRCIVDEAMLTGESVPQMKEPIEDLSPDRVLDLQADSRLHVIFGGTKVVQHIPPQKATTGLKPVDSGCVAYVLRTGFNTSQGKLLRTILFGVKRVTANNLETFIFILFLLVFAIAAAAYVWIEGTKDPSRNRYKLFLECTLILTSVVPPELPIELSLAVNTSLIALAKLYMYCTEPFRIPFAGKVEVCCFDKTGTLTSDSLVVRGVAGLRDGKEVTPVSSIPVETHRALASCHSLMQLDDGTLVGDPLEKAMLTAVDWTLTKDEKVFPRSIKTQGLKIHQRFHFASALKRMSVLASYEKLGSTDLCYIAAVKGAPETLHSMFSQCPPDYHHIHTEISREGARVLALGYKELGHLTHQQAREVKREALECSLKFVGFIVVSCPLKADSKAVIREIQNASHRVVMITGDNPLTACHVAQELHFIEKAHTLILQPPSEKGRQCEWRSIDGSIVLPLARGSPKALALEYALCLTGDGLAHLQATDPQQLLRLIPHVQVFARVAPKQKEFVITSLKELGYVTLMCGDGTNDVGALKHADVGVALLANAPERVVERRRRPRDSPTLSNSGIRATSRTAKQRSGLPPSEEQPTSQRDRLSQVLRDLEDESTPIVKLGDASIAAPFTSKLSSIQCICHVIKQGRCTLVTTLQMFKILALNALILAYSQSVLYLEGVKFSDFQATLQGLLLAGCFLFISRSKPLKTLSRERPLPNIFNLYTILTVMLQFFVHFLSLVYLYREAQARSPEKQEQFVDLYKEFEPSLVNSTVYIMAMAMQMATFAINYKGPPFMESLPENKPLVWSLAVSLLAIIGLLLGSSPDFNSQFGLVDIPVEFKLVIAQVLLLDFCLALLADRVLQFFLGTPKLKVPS
Chain of UniProt Q9BXL7 (Q9BXL7 whole entry, looked up): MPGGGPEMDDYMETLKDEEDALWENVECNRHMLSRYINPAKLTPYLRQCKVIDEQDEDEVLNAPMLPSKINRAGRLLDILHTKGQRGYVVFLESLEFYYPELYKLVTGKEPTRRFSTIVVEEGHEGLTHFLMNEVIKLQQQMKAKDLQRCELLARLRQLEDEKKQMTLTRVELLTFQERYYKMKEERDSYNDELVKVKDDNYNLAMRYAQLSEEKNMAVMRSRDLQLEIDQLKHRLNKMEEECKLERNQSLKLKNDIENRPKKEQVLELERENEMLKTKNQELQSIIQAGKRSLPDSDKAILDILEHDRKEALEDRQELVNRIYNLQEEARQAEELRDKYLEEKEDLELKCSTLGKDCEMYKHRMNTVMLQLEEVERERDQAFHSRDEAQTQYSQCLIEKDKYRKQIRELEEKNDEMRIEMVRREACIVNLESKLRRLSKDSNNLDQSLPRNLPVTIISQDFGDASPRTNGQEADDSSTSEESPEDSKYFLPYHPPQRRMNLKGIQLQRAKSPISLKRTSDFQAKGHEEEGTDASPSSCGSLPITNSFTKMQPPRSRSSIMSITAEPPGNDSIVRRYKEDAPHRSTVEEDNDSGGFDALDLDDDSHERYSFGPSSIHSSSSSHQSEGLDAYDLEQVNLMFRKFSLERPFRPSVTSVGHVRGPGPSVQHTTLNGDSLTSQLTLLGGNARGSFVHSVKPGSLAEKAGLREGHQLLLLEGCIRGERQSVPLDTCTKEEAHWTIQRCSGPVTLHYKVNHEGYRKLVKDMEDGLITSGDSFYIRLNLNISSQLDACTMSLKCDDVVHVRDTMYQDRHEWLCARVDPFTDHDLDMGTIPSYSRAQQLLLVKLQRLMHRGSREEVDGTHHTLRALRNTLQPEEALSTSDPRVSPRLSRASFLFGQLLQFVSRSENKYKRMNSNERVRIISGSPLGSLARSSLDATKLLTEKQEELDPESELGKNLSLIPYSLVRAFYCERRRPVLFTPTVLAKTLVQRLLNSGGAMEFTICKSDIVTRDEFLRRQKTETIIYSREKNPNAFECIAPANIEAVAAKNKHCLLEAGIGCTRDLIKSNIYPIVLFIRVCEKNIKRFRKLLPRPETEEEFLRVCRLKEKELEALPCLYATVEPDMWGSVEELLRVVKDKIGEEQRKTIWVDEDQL
Chain of UniProt O75794 (O75794 whole entry, looked up): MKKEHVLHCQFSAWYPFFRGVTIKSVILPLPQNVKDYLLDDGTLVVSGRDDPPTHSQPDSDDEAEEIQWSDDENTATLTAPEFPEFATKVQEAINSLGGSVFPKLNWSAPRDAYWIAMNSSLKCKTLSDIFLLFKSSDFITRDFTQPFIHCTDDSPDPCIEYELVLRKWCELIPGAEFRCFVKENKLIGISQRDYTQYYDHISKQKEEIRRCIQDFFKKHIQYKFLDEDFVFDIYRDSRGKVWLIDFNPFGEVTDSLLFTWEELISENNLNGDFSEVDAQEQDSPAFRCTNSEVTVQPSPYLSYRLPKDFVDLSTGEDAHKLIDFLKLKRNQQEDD
Chain of UniProt O00748 (O00748 whole entry, looked up): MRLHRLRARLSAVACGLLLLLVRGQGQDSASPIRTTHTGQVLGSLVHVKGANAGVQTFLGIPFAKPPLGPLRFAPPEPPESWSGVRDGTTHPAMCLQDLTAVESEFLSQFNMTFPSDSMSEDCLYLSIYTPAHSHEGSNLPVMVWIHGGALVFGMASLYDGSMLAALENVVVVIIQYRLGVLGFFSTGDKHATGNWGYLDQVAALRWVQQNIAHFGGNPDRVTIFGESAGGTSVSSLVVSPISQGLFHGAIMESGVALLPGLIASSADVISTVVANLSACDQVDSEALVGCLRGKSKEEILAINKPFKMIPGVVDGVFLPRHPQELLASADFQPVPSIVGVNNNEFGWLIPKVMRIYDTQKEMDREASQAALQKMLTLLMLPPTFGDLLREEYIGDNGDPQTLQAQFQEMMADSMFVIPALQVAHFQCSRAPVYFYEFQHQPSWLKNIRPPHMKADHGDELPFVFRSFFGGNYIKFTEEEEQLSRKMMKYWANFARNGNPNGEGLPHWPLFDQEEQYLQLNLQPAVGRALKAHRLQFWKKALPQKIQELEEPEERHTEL
Chain of UniProt O95674 (O95674 whole entry, looked up): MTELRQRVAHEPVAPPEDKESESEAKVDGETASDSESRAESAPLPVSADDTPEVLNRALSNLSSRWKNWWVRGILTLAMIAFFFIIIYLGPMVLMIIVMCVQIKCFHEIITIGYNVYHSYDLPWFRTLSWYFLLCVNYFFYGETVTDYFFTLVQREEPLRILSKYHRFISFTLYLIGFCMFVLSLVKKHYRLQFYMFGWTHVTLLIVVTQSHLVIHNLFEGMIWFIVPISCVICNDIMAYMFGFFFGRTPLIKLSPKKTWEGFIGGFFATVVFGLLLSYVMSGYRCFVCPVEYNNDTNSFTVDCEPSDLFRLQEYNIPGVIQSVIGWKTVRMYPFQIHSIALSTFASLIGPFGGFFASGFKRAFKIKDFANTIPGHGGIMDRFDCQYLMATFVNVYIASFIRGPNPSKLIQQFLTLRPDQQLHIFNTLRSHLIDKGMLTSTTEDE

Target	log2 fold change [1]	log2 fold change [2]	log2 fold change [3]	log2 fold change [4]	log2 fold change [5]
CASP3 (UniProt P42574)	-0.031	0.058	-0.02	0.007	-0.027
CES2 isoform 4 (UniProt O00748)	0.049	0.307	-0.093	0.177	-0.034
ATP13A1 (UniProt Q9HD20)	-0.009	-0.094	0.03	-0.02	-0.03
CARD11 (UniProt Q9BXL7)	-0.113	-0.406 (active)	0.001	0.004	-0.031
CHCHD1 (UniProt Q96BP2)	0.131	0.055	-0.039	-0.014	-0.081
CHCHD2 (UniProt Q9Y6H1)	-0.022	-0.301 (active)	0.044	-0.017	-0.06
CDC123 (UniProt O75794)	-0.064	-0.019	0.015	-0.032	0.043
CDS2 (UniProt O95674)	0.007	0.093	0.024	-0.065	-0.028
C8orf37 (UniProt Q96NL8)	0.206	0.084	0.044	0.008	-0.035
